Bioassay records as filed in PubChem.
A selection: hits, their analogues and other compounds. The true share with any hit is near 1.9%.
EP2 modulator – EP2 receptor (human) modulation. P43116. EP2-expressing cells, cAMP HTRF FRET, PGE2 co-stimulation. induction, % at 25 µM. 0.83% of 260,000 active. AID 940;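 active = compounds whose cAMP rise, as percent of the full-agonist control response, exceeds 60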;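 note: rat C6 glioma line stably carrying human EP2 under a CMV promoter; the protocol text gives 20 µM as final concentration; 100% = response of wells given 1 µM PGE2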
S1P3 antag – antagonists of human S1P3 receptor; AID 485; Q99500; CHO S1P3 NFAT-BLA reporter, FRET fluorescence, antagonist mode; inhibition, % at 4.98 µM; 0.27% of 170,000 active;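 active = inhibition above the plate cutoff, the mean inhibition of test wells on that plate plus 3 SD, cut at about 28% in these data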;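 note: cells challenged with S1P at its EC80 of 0.8 µM; blue over green emission ratio from cleaved BLA substrate after 4 h stimulation; 0% = S1P-stimulated wells and 100% = unstimulated DMSO-only wells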
EP2 antag – blocks the human prostaglandin E2 receptor EP2; P43116; C6 glioma cells expressing human EP2, cAMP TR-FRET; cells stimulated with saturating PGE2; inhibition, % at 25 µM; 0.52% of 260,000 active;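 active = percent inhibition above 40 after rounding to a whole number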;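 note: rat C6 glioma host cells with rolipram phosphodiesterase inhibitor present; the protocol text gives 20 µM as final concentration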
S1P4 antag – blocks the human S1P4 receptor; S1P4-expressing cells, antagonist mode, reporter read-out; inhibition, % at 4.98 µM; 0.26% of 220,000 active; in the data active = inhibition above about 29%;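 note: 0% = wells stimulated with agonist and 100% = vehicle wells without agonist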
Target sequence (O95977 whole entry, looked up): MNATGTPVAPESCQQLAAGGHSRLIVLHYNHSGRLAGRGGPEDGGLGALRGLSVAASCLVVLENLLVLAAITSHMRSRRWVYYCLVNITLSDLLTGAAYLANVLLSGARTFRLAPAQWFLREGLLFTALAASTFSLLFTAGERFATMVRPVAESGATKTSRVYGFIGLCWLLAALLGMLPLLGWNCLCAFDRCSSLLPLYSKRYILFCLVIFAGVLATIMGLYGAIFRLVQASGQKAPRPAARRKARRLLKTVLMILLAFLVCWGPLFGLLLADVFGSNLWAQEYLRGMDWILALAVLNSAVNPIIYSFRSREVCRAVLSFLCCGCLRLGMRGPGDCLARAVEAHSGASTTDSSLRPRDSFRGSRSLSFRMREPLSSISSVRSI
S1P4 ag – agonists of human S1P4 receptor; AID 1509; activation, % at 4.98 µM; S1P4-expressing cell line, agonist reporter assay; 0.35% of 220,000 active; O95977; in the data active = activation above about 11%;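 note: 0% = DMSO vehicle and 100% = reference agonist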
* hit, by the source's call; . = no result shown; ! = a repeat was not active.

SMILES	EP2 modulator	S1P3 antag	EP2 antag	S1P4 antag	S1P4 ag
CCOC(=O)C(=CNc1ccccc1Cl)C(=O)OCC	20	-10	9	-9	-2
COC(=O)/C=C1/C(=O)N(C(C)=O)c2ccccc21	-51	.	71*	.	.
CCn1c(SCC(=O)c2ccc(O)c(O)c2)nnc1-c1ccccc1OC	33	74*	8	8	-1
COc1ccc(/C=C/C(=O)c2ccccc2O)cc1	-4	-19	5	23	0
CCOC(=O)Cc1csc(NC(=O)CSc2nc3ccc(C)cc3cc2C)n1	-82	.	11	.	.
CCCN(C#N)c1nc(NC(C)C)nc(NC(C)C)n1	30	.	8	.	.
Cc1ccccc1Cn1c(=O)n(Cc2ccco2)c(=O)c2ccccc21	42	55*	11	0	2
COc1ccc(-c2cc(C(F)(F)F)nc(S(=O)(=O)CCCC(=O)Nc3cccnc3Cl)n2)cc1OC	-7	-19	14	29*	0
COc1ccc(NC(=O)Cc2ccccc2)cn1	17	-4	9	6	0
CSc1nc2ccccc2n1Cc1cccc(F)c1	35	-6	9	-50	-2
CCc1cccc(CC)c1NC(=O)CSc1nc2cc3c(cc2cc1C#N)OCCO3	63*	.	33	.	.
CCOC(=O)c1ccccc1NC(=O)Cn1c(-c2nonc2N)nc2ccccc21	20	56*	16	-11	0
O=C(NC(Cc1c[nH]c2ccccc12)C(=O)O)c1ccc(F)cc1 (centres undefined)	32	-13	6	-15	0
O=C(CN1CCCCC1)Nc1scc2c1c(=O)oc1ccccc12	5	-1	5	-2	0
OCc1ccncc1.OCc1ccncc1.[Cl][Pt]([Cl])([Cl])[Cl]	-14	.	69*	.	.
C=CCN(CC=C)Cc1c(O)ccc2c1oc(=O)c1ccccc12	.	.	41*	-8	2
CC1CCCCN1C(=O)Cn1cc(C(=O)c2ccco2)c2ccccc21 (centres undefined)	5	96*	14	-32	-4
CCCC(c1nnnn1Cc1ccccc1)N(Cc1cc2cccc(C)c2[nH]c1=O)C1CCCCC1 (centres undefined)	69*	.	8	.	.
Cc1ccc2[nH]c(=O)c(CN(Cc3ccccc3)Cc3nnnn3C3CCCC3)cc2c1	57	0	9	-6	-2
CCOc1ccc(NC(=O)c2sc(NC(=O)c3ccccc3)c(C(=O)OC)c2C)cc1	17	.	12	.	.
CC(=O)Nc1cccc(NC(=O)CSc2nnnn2C)c1	27	70*	6	-10	-1
COC(=O)c1cc2ccccn2c2c(C(=O)OC)c(C(=O)OC)cc1-2	-35	.	41*	-3	0
CCOc1ccc2[nH]c(=O)c(C(c3nnnn3C3CCCC3)N3CCCc4ccccc43)cc2c1 (centres undefined)	74*	.	10	.	.
O=C(Nc1ccccc1-c1nc2ccccc2s1)c1cccnc1Cl	63*	.	13	-13	1
CC(=O)NC(C)C(c1cccs1)N1CCN(c2ccccc2)CC1 (centres undefined)	-8	64*	8	-13	4
SMILES	EP2 modulator	S1P3 antag	EP2 antag	S1P4 antag	S1P4 ag
CCc1cc2ccccc2nc1SCC(=O)Nc1sc(C)c(C)c1C#N	11	.	9	.	.
O=C(/C(=C\c1ccccc1)c1nc2ccccc2[nH]1)c1ccc(Cl)cc1	-17	6	7	-7	1
COc1cc(-n2c(=O)c3ccccc3n(Cc3cccnc3)c2=O)cc(OC)c1OC	.	0	14	-6	2
Cc1cccc(C)c1NC(=O)CSc1nnc(C2CCCCC2)n1C	7	.	9	.	.
COC(=O)c1sccc1NC(=O)CSc1cccc(Cl)c1Cl	61*	.	.	-13	0
Nc1ncnc2c1cnn2-c1ccccc1	.	-16	-4	-3	-1
CC(=O)COC(=O)c1cc(-c2ccccc2)nc2ccc(Br)cc12	68*	.	25	.	.
CCCCN(C)C(=O)c1cn(C)c2ccc(S(=O)(=O)N(C)C)cc2c1=O	-27	87*	5	3	0
CC(C)c1cc(CN2CCN(Cc3ccc(F)c(F)c3)C(CCO)C2)[nH]n1 (centres undefined)	7	0	7	-21	1
O=C(COC(=O)c1ccncc1)NCc1ccccc1	13	10	8	-6	-3
COc1ccccc1[C@@H]1C[C@H](OC(=O)CCC2CCCC2)C(=O)N1C	-32	.	3	.	.
OC1(c2ccc(F)cc2)CCN(Cc2ccccc2)C1 (centres undefined)	61*	12	.	-2	0
C/C=C(\C)C(=O)O[C@@H]1c2c(ccc3ccc(=O)oc23)OC(C)(C)[C@@H]1OC(C)=O	-6	.	13	.	.
COc1ccc([C@@H]2C[C@H](C(=O)N3CCN(C)CC3)N(C)S(=O)(=O)N2)cc1OC	6	.	.	.	.
O=C(CCc1nc2ccccc2[nH]c1=O)OCC(=O)c1ccc(Cl)cc1Cl	-9	.	13	.	.
COc1cc(NC(=O)c2cnc(N)s2)cc(C(=O)Nc2cccc(C(F)(F)F)c2)c1	-18	.	53*	.	.
COc1ccc(-c2nsc3c(=O)n(CCc4ccc(OC)c(OC)c4)cnc23)cc1	-12	.	.	.	.
Cc1cc(C)cc(Nc2nc3ccccc3c(=O)[nH]2)c1	-9	11	0	-5	-1
Fc1ccc2[nH]c3c(N4CCN(c5ccccc5)CC4)ncnc3c2c1	-44	.	88*	-13	0
CCCn1c(SCC(=O)Nc2ccccc2C(F)(F)F)nnc1-c1ccncc1	3	.	13	.	.
CCOC(=O)N1CCN(C(=O)c2cc(-c3ccc(OCC)cc3)nc3ccccc23)CC1	3	12	1	-6	0
COC(=O)c1cn(C[C@@H]2CCCN(C(=O)OC(C)(C)C)C2)nn1	-33	.	.	.	.
COc1ccc2c(c1)CCc1c(C(=O)NCc3cccnc3)noc1-2	-6	70*	.	-9	0
Cc1cc(C)cc(NC(=O)CSc2nc3c(C)c(C)ccc3cc2C#N)c1	3	.	8	.	.
CCCN1C(=O)/C(=C/c2ccc(N3CCOCC3)cc2)NC1=S	-42	1	10	11	-1
COc1ccc(/C=C/C(=O)Nc2ccc(OC)nc2)cc1	-18	-5	4	11	3
O=C(Cc1cc(=O)oc2cc(O)ccc12)NCC1CCC(C(=O)O)CC1 (centres undefined)	64*	-9	12	-1	6
Cc1ccc(C(=O)CSc2nnc(-c3ccco3)n2Cc2ccco2)cc1	-14	.	8	.	.
FC(F)(F)c1ccc(N=Cc2sc(N3CCOCC3)nc2-c2ccccc2)cc1	34	2	46*	-4	0
Cc1ccc2cc(CN(Cc3ccco3)Cc3nnnn3C3CCCCC3)c(=O)[nH]c2c1C	70*	.	9	.	.
